High-throughput results (PubChem)
Sfp inh: inhibitors of Bacillus subtilis Sfp phosphopantetheinyl transferase | Q9F4F7 | Biochemical Sfp PPTase activity, qHTS | Potency, µM, inactives show largest response in the series, negative = inhibition, actives largely listed as inhibitors | hit rate 3.5% among 310,000;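 further: the enzyme is Sfp with the accession as filed and its product quenches rhodamine fluorescence; potency means the concentration at half of the fitted maximal effect; 0% = enzyme reaction without inhibitor and -100% = no enzyme wells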
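Compounds were incubated with enzyme (final 15 nM) for 15 min at room temperature before substrate addition started the reaction. Fluorescence at 525 nm excitation, 598 nm emission was recorded immediately and after 30 minutes.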
JMJD2A Tudor inh: inhibitors of human JMJD2A Tudor domain; O75164; AlphaScreen JMJD2A-Tudor / H3K4me3 peptide binding; Potency, µM (series often up to 114 µM), for the others: top-dose activity change, negative = inhibition, most hits filed as inhibitors; hit rate 4.4% among 390,000; further: potency means the concentration at half of the fitted maximal effect; on the % scale 0 is the no-effect control and ±100 the full control effect; nearly all actives have a fitted effect of over 50% in size
L3MBTL1 inh: L3MBTL1 (human) inhibition; Q9Y468; AlphaScreen L3MBTL1–H3K9me1 peptide binding; Potency, µM (doses to about 57.1 µM), for the others: at the top dose activity, negative = inhibition, hits mostly inhibitors; hit rate 0.66% among 230,000; further: potency means the concentration at half of the fitted maximal effect; on the % scale 0 is the no-effect control and ±100 the full control effect; nearly all actives have a fitted effect of over 60% in size
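Read-out is AlphaScreen signal from streptavidin donor and nickel chelate acceptor beads (10 ug/mL final each) bridging L3MBTL1 (50 nM) and biotinylated K9-monomethylated H3(1-15) peptide (75 nM), after 30 min compound exposure at room temperature.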
HP1b binding inh: HP1-beta chromodomain-methylated histone interaction inhibition; P83916; AlphaScreen HP1-beta / biotin-H3K9me3 peptide binding; Potency, µM (series often up to 114 µM), for the others: at the top dose activity change, negative = inhibition, most hits filed as inhibitors; hit rate 0.56% among 390,000; AID 540317; further: potency means the concentration at half of the fitted maximal effect; nearly all actives have a fitted effect of over 70% in size
Target sequence (P83916 whole entry, looked up): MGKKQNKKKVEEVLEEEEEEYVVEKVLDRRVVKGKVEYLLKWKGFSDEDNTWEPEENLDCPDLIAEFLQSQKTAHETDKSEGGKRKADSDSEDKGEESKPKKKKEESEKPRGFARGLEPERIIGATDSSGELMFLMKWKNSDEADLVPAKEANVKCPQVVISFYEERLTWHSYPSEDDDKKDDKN
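HP1-beta protein (50 nM final) preincubated 30 min at room temperature with biotinylated H3(1-18)K9me3 peptide (50 nM) in PBS pH 7.4, 0.01% Tween-20, then compound added for 30 min. AlphaScreen streptavidin donor/nickel chelate acceptor beads (10 ug/mL final), 30 min dark, luminescence read.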
BAZ2B block: BAZ2B (human) inhibition | Q9UIF8 | AlphaScreen BAZ2B-H3K14Ac peptide displacement | Potency, µM (titrated, usually from 114 µM), for the others: at the highest dose activity change, negative = inhibition, usual class: inhibitors | hit rate 4.4% among 360,000; further: potency means the concentration at half of the fitted maximal effect; on the % scale 0 is the no-effect control and ±100 the full control effect; nearly all actives have a fitted effect of over 60% in size
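Multi-concentration screen (max 110 uM) measuring displacement of acetylated histone H3 peptide from BAZ2B by AlphaScreen, using 50 nM protein, 50 nM peptide and 10 ug/mL streptavidin donor plus Ni-chelate acceptor beads.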
G9a block: blocks human histone lysine methyltransferase G9a; Q96KQ7; G9a H3K9 monomethylation, AlphaScreen, 2 h; Potency, µM (titrated, usually from 102 µM), without a hit: at the highest dose activity, negative = inhibition, actives largely listed as inhibitors; hit rate 8.8% among 350,000; AID 504332; further: potency means the concentration at half of the fitted maximal effect; on the % scale 0 is the no-effect control and ±100 the full control effect; nearly all actives have a fitted effect of over 75% in size
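Using a bead-based AlphaScreen, monomethylated H3K9 product from 2 h room-temperature reactions (G9a 20 nM, peptide 500 nM, SAM 20 uM) was detected with 0.5 ug/mL rabbit anti-H3K9me1 antibody.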
12-hLO 8HQ R1: blocks human 12-lipoxygenase product formation in cuvette; shares compounds with BAZ2B block; purified 12-hLO, cuvette UV 234 nm product formation; Potency, µM, usual class: inhibitors; hit rate 60% among 35;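 active means compounds that slowed 12-hLO product formation enough to yield a measured IC50 potency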
JMJD2E inh-1: JMJD2E demethylase inhibition by 8HQ compounds; shares compounds with BAZ2B block; JMJD2E demethylase, FDH-coupled NADH fluorescence; Potency, µM (series often up to 57 µM), for the others: at the highest dose activity, negative = inhibition, hits mostly inhibitors; hit rate 89% among 130; AID 493212
ME-1 growth: inhibitors of ME-1 leukemia cell proliferation, CBFb-RUNX1 project; Potency, µM (series often up to 56.1 µM), inactives show at the highest dose activity change, negative = inhibition, most hits filed as inhibitors; ME-1 cell proliferation, ATP luminescence, 48 h; shares compounds with BAZ2B block; AID 504370; hit rate 20% among 140
JMJD2E inh-2: JMJD2E (human) demethylase inhibition, confirmation. hit rate 93% among 140. Potency, µM (titrated, usually from 56.8 µM), for the others: top-dose activity change, negative = inhibition, hits mostly inhibitors. shares compounds with JMJD2A Tudor inh. Recombinant JMJD2E, FDH-coupled NADH fluorescence (FDH is formaldehyde dehydrogenase). AID 2677
FDH counter: counter-screen for JMJD2E inhibitors: Pseudomonas putida formaldehyde dehydrogenase | shares compounds with JMJD2A Tudor inh | FDH enzyme assay, NADH fluorescence kinetic | hit rate 10% among 140 | Potency, µM (highest dose often 56.7 µM), for the others: top-dose activity, negative = inhibition, hits mostly inhibitors
Target sequence (P46154 whole entry, looked up): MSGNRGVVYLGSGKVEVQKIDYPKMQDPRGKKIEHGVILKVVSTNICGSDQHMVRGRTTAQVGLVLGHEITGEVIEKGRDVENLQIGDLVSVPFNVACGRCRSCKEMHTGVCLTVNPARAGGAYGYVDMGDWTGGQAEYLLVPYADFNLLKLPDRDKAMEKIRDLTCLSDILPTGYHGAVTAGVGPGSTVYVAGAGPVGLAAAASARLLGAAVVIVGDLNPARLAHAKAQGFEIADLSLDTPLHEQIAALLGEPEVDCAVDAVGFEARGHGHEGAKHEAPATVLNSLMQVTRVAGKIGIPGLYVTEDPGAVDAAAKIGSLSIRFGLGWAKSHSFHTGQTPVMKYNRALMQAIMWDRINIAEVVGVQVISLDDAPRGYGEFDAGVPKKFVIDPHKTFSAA
JMJD2E MALDI inh: blocks demethylation by human JMJD2E in a MALDI-TOF-MS assay; recombinant JMJD2E demethylation, MALDI-TOF-MS; hit rate 90% among 45; Potency, µM, hits mostly inhibitors; AID 2688; shares compounds with JMJD2A Tudor inh;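 active means compounds whose IC50 for blocking JMJD2E demethylation is below 100 µM; inconclusive means dose dependent effect but IC50 above 100 µM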
Starred values were filed as active, the others as inactive; ? = inconclusive; nt = no result shown; ! = a repeat was not active; [ ] = dose if it differs, or a comment. Compounds with a hit are over-represented: about 12% of the library has one in this group of screens. Unless noted, the call rests on the fitted dose curve; in most records, active means well fitted curve in the direction sought with a large enough effect; inconclusive means small, poorly fitted or top-dose-only effect, or another doubt; inactive means no such curve, though single readings can be large; an effect the other way counts as inactive or inconclusive.

SMILES	Sfp inh	JMJD2A Tudor inh	L3MBTL1 inh	HP1b binding inh	BAZ2B block	G9a block	JMJD2E inh-1	JMJD2E inh-2	FDH counter	JMJD2E MALDI inh	others
Fc1ccc(-n2ncc3c(N4CCN(Cc5ccccc5)CC4)ncnc32)cc1	nt	0.6%	nt	31.0%	-1.7%	2.9%[59 µM]	nt	nt	nt	nt
NCCc1ccc(O)c(O)c1	79.4µM*!	31.6µM*	2.2%	14.1µM*	?	8.91µM*	nt	nt	nt	nt	ME-1 growth=-14.1%
COc1ccc(C2=NN(C(=O)CCC(=O)O)C(c3ccc(OC)cc3)C2)cc1 (stereo not given)	1.4%	-17.8%	1.9%	37.3%	4.0%	nt	nt	nt	nt	nt
CCOC(=O)c1ccc(NC(=O)CSc2n[nH]c(-c3ccncc3)n2)cc1	10.8%	-8.2%	-4.3%	39.6%	0.6%	?	nt	nt	nt	nt
Oc1ccc(/C=C/c2ccccc2)c2cccnc12	nt	?	nt	nt	nt	nt	10µM*	4.08µM*	-27.3%	24.3*
Cc1ccc(OC(=O)CSc2nnc(CNC(=O)c3ccccc3)o2)cc1	nt	-10.6%	nt	38.8%	5.2%	?	nt	nt	nt	nt
CN(C)CCc1c[nH]c2ccc(CC3COC(=O)N3)cc12 (stereo not given)	16.2%	nt	nt	nt	nt	6.5%[2.33 µM]	nt	nt	nt	nt	ME-1 growth=-5.6%
COc1c(O)cc2c(c1O)[C@@H]1O[C@H](CO)[C@@H](O)[C@H](O)[C@H]1OC2=O	18.2%	3.0%	nt	44.2%	-1.0%	8.8%[2.33 µM]	nt	nt	nt	nt
CCC(=O)NC(c1cccs1)c1cc(Cl)c2cccnc2c1O (stereo not given)	6.1%	-14.4%	5.1%	44.9%	-4.8%	-1.7%	12.6µM*	12.6µM*	-18.2%	nt	12-hLO 8HQ R1=1µM*
Oc1ccc(/C=C/c2ccccc2F)c2cccnc12	nt	?	nt	nt	nt	nt	11.2µM*	5.76µM*	-18.2%	37.4*
O=S(=O)(Nc1cccc(S(=O)(=O)N2CCOCC2)c1)c1ccc2c(c1)OCCO2	20.2%	-9.6%	41.4%	11.7%	nt	21.1%	nt	nt	nt	nt
O=C(O)c1cc(Br)c(O)c2ncccc12	nt	nt	nt	nt	nt	nt	0.0073µM*	?	-18.2%	nt
O=C(Nc1cc(Cl)cc(Cl)c1)c1cc(S(=O)(=O)NC2CCCC2)ccc1F	nt	1.8%	nt	44.9%	3.1%	6.4%[59 µM]	nt	nt	nt	nt
N[C@H](Cc1ccc(O)c(O)c1)C(=O)O	?	nt	nt	nt	nt	17.8µM*	nt	nt	nt	nt	ME-1 growth=-10.2%
NC(Cc1ccc(O)c(O)c1)C(=O)O (stereo not given)	-80.9%	nt	nt	nt	nt	nt	nt	nt	nt	nt	ME-1 growth=?
Oc1ccc(CNc2ccc(F)cc2Cl)c2cccnc12	nt	56.2µM*	nt	nt	nt	nt	5.76µM*	1.12µM*	-18.2%	16.1*
Oc1ccc(CNc2ccccc2Br)c2cccnc12	nt	50.1µM*	nt	nt	nt	nt	3.55µM*	3.55µM*	-9.1%	24.1*
Oc1ccc(CNc2cccc(F)c2)c2cccnc12	nt	56.2µM*	nt	nt	nt	nt	1.12µM*	1.12µM*	-9.1%	14.5*
CC1CC(C)CN(C(=O)CCn2c(=O)oc3ccccc32)C1 (stereo not given)	5.6%	-13.1%	nt	32.2%	-1.8%	16.3%	nt	nt	nt	nt
